# Assay results reported in PubChem BioAssay (EPA / NIEHS).
# Values joined by “and” are separate entries in the source; they are usually repeats but may differ in a detail not shown here. Identical values can stand only once. More than one record can exist for a structure, and the calls need not agree. Active and inactive are the calls of the source. How the source made its calls: active means hit-call score of the fitted dose curve at least 0.9, where 1 is the maximum; inactive means score below 0.9.
# Experiment: BSK_KF3CT_SRB: Viability Assessment in the BioMAP Diversity Plus: KF3CT Assay (AID 2283069);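 further: fitted for both signal gain and loss against DMSO baseline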
# Details: primary human keratinocytes with fibroblasts
# Description: BSK_KF3CT is a cell-based, multiplexed-readout assay that uses keratinocytes and foreskin fibroblasts, a human skin primary cell co-culture, with measurements taken at 24 hours after chemical dosing in a 96-well plate.BSK_KF3CT_SRB is an assay component measured in the BSK_KF3CT assay. It measures 0.1% sulforhodamine related to cell death using Sulforhodamine staining technology.Data from the assay component BSK_KF3CT_SRB was analyzed into 1 assay endpoint. This assay endpoint, BSK_KF3CT_SRB, was analyzed with bidirectional fitting relative to DMSO as the negative control and baseline of activity. Using a type of viability reporter, gain or loss-of-signal activity can be used to understand changes in the signaling. Furthermore, this assay endpoint can be referred to as a primary readout, because this assay has produced multiple assay endpoints where this one serves a signaling function. To generalize the intended target to other relatable targets, this assay endpoint is annotated to the cell morphology intended target family, where the subfamily is cell conformation.
# The levels of cell surface (or secreted, indicated by the prefix "s") biomarker endpoints were measured by ELISA. Overt cytotoxicity to cells in confluent adherent cultures (all systems other than the BT system) was assessed by measuring total protein levels using sulforhodamine B (SRB) staining in parallel cultures at the time of biomarker measurements, indicated as SRB endpoints. For proliferation assays for adherent cell types, individual cell types are cultured at sub-confluence and relative cell numbers quantified by SRB staining at time points optimized for each system (48 h: 3C and CASM3C systems; 72 h: BT and HDF3CGF systems; 96 h: SAg system). SRB was performed by staining cells with 0.1% SRB after fixation with 10% TCA and reading wells at 560 nm.Viability and proliferation of PBMC (T cells) was quantified by Alamar Blue reduction for the SAg and BT systems. For PBMC viability (referred to as PBMC Cytotoxicity within the assay endpoint names), cells were plated (75,000/well in a 96-well plate) and then chemical samples added for 1 h before addition of activators, SEB and TSST-1 (20 ng/mL final concentration each). Cells were incubated for 90 h. Then, Alamar Blue (20 uL/well) (Invitrogen, Cat DAL1100) was added for 6 h, and the plates were read with a fluorescence microplate reader at 546/580 nm (excitation/emission). For PBMC proliferation, cells were plated and activated as above but incubated for only 16 h prior to addition of Alamar Blue. Plates were read after 6 h.
Structure (SMILES),outcome,AC50
Cc1ccc([N+](=O)[O-])cc1N,inactive,–
O=C1CCCCCCCCCCCN1,inactive,–
O=C(Cl)c1c(Cl)c(Cl)c(C(=O)Cl)c(Cl)c1Cl,inactive,–
CC(c1cc(C(C)(C)C)cc(C(C)(C)C)c1O)c1cc(C(C)(C)C)cc(C(C)(C)C)c1O,inactive,–
O=C1CCCCCCCCCCC1,inactive,–
CCNc1nc(NC(C)(C)C)nc(OC)n1,inactive,–
C1CNCCN1,inactive,–
COC(OC)(C(=O)c1ccccc1)c1ccccc1,inactive,–
c1ccc2sc(SSN3CCOCC3)nc2c1,–,10.3 µM (active)
c1ccc2c(c1)[nH]c1ccccc12,inactive,–
CC(C)C(=O)OCCc1ccccc1,inactive,–
Cc1c(O)cccc1O,inactive,–
CC(CCC(=O)O)(c1ccc(O)cc1)c1ccc(O)cc1,inactive,–
CCC1(C)C(=O)N(Cl)C(=O)N1Cl (stereo not given),inactive,–
C=CC(=O)OCC(C)OCC(C)OCC(C)OC(=O)C=C (stereo not given),–,31.9 µM (active)
CCCCCCCCCCCC(=O)N(C)CC(=O)O,inactive,–
CCCC(C)C(=O)OCC (stereo not given),inactive,–
C[N+](C)(C)CCCNS(=O)(=O)C(F)(F)C(F)(F)C(F)(F)C(F)(F)C(F)(F)C(F)(F)C(F)(F)C(F)(F)F,–,49.8 µM (active) and 51.4 µM (active)
COc1ccc(C(=O)/C(Br)=C\C(=O)O)cc1,inactive,32 µM (active)
CCCCCC1=CCCC1=O,inactive,–

Structure (SMILES),outcome,AC50
CC(C)CCCCCOC(=O)CS,inactive,–
Nc1ccc(C(=O)O)cc1,inactive,–
O=C(Oc1ccccc1)c1ccccc1C(=O)Oc1ccccc1,inactive,–
C=CC(=O)OCCCCCCCC(C)C,inactive,–
O=C(O)C(F)(F)C(F)(F)C(F)(F)C(F)(F)C(=O)O,inactive,–
CC=C(C)C(C)=O,inactive,–
CC(Cl)COP(=O)(OCC(C)Cl)OCC(C)Cl (stereo not given),inactive,–
CCCCCCCCCCCC(C)=O,inactive,–
Oc1c(Cl)cc(Cl)c(Cl)c1Cl,inactive,–
Fc1ccc(Br)cc1,inactive,–
CCCCCCOC(=O)CCCCC(=O)OCCCCCC,inactive,–
CCCCCCC=O,inactive,–
CCCCCCCO,inactive,–
C=CCCCCCCCCC=O,inactive,–
CC1(C)CC(O)CC(C)(C)N1[O],inactive,–
CC/C=C\CCOC(=O)c1ccccc1O,–,28.8 µM (active)
c1ccc(Nc2cccc3ccccc23)cc1,–,31.8 µM (active) and 34.8 µM (active)
Clc1cc(Cl)c(Cl)c(Cl)c1Cl,inactive,–
CCCCCCCCC(CO)CCCCCC (stereo not given),inactive,–
